Test results taken from PubChem BioAssay (NCI).
Where “and” joins values, the source holds several entries; their conditions need not be identical. Equal entries are not always repeated. The panel holds about 79,000 compounds, 15% with a hit somewhere; the sample as a whole holds those more often. No stated cut-off is given here; in the data, active means growth inhibition above about 70%; inactive means the rest.

Assays:
[1] = NCI Yeast Anticancer Drug Screen. Data for the rad50 strain (AID 155);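 further: 0% = growth of vehicle-only cultures of the same strain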; settings: S. cerevisiae rad50 strain growth inhibition, active compounds read high; at 50.0 µM unless noted
How it was run: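 Relative growth inhibition (compound vs vehicle) was measured in yeast with a defined repair-gene alteration.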

[2] = NCI Yeast Anticancer Drug Screen. Data for the mec2-1 strain (AID 157); settings: S. cerevisiae mec2-1 strain, active compounds read high; at 50.0 µM unless noted
How it was run: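 Vehicle-treated cultures served as reference for growth inhibition of compound-exposed mec2-1 yeast.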

[3] = NCI Yeast Anticancer Drug Screen. Data for the sgs1 mgt1 strain (AID 161);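 further: 0% = growth of cultures given vehicle only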; settings: S. cerevisiae sgs1 mgt1 strain, active compounds read high; at 50.0 µM unless noted
How it was run: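 Genetically altered yeast, compound exposure, growth inhibition relative to vehicle.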

[4] = NCI Yeast Anticancer Drug Screen. Data for the cln2 rad14 strain (AID 165);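 further: 0% = growth equal to vehicle treated cultures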; settings: S. cerevisiae cln2 rad14 strain, active compounds read high; at 50.0 µM unless noted
How it was run: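 Each compound was tested on cln2 rad14 yeast. Inhibition of growth was calculated against vehicle-exposed controls.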

[5] = NCI Yeast Anticancer Drug Screen. Data for the bub3 strain (AID 167); settings: S. cerevisiae bub3 mutant strain, active compounds read high; at 50.0 µM unless noted
How it was run: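 Screening used yeast with an engineered genetic alteration affecting cell cycle control. Compound-exposed cultures were compared with vehicle cultures, and reduced growth was taken as inhibition.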

[6] = NCI Yeast Anticancer Drug Screen. Data for the mlh1 rad18 strain (AID 175); settings: S. cerevisiae mlh1 rad18 strain growth inhibition, active compounds read high; at 50.0 µM unless noted
How it was run: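 Vehicle-treated cultures served as the reference for growth inhibition in a yeast strain carrying DNA damage repair alterations exposed to each compound.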

Measured: growth inhibition

CC1CCCCN1C(=O)Nc1ccc(Cl)cc1[N+](=O)[O-] (centres undefined)
inactive: [1] 9.3% | [2] 44.2% | [3] 29.6% | [4] -15.6% | [5] 64.3% | [6] 42.4%

COc1ccc(OCc2ccc(OC)c(OC)c2)cc1
inactive: [1] 7.2% | [2] -3.7% | [3] -11.2% | [4] -10.7% | [5] -8.15% | [6] -7.35%

C=C(C)C1CCC2(C)C1CCC1(C)C2CCC2C3(C)C4OC(OC4=O)C(C)(C)C3CCC21C (centres undefined)
inactive: [1] -0.8% | [2] -20% | [3] 11.8% | [4] 0.1% | [5] 17.6% | [6] -53%

O=C(O)C(NCCCCCNC(C(=O)O)c1ccccc1)c1ccccc1 (centres undefined)
inactive: [1] 15.8% | [2] 21.2% | [3] 15.9% | [4] 24.9% | [5] 13.9% | [6] 24.6%

CN(C)c1ccc(S(=O)(=O)OC2C(C3COC(C)(C)O3)OC3OC(C)(C)OC32)cc1 (centres undefined)
inactive: [1] -8.5% | [2] 0.75% | [3] -8.7% | [4] -16.2% | [5] 3.25% | [6] 4.7%

CC(C)CCCC(C)C1CCC2C3CC4OC45CC(O)CCC5(C)C3CCC12C (centres undefined)
inactive: [1] 42.4% | [2] 18.1% | [3] 47.7% | [4] 7.3% | [5] -1.1% | [6] 29.4%

O=c1c2cc(Cl)ccc2c2ccc(Cl)cc2c(=O)n1-c1ccc2c(c1)Cc1ccccc1-2
inactive: [1] 1.65% | [2] -0.2% | [3] -1.7% | [4] -10.6% | [5] 8.8% | [6] -3.4%

CC(=O)OC/C(=C/C#N)C1CCC2C3CC=C4CC(OC(C)=O)CCC4(C)C3CCC12C (centres undefined)
inactive: [1] 15.6% | [2] -1.25% | [3] -3.75% | [4] -12.8% | [5] -2.15% | [6] 8.65%

Cc1ccc(O)c(C=NCCN=Cc2cc(C)ccc2O)c1.[Zn]
inactive: [1] -14.4% | [2] 8.6% | [3] 0.05% | [4] -13% | [5] -43.1% | [6] -32.4%

CCCCN1C(=O)NC(Cc2ccccc2)C1=O (centres undefined)
inactive: [1] -13.2% | [2] -1.35% | [3] -13.2% | [4] 4.95% | [5] -1.9% | [6] -12.5%

COc1ccc(N2C(=O)C/C(=C/c3ccc(C(C)C)cc3)C2=O)cc1
inactive: [1] 9.35% | [2] -0.05% | [3] 11.9% | [4] -60% | [5] -13.8% | [6] 9.15%

C=C(Br)CNC(=O)C(O)(c1ccccc1)c1ccccc1
inactive: [1] -4.15% | [2] 3.65% | [3] 0% | [4] -15.6% | [5] 5.15% | [6] -16.9%

O=I(=O)c1ccccc1
inactive: [1] 3.95% | [2] 9.7% | [3] 17.5% | [4] 26.6% | [5] 20.1% | [6] 17.9%

O=C(CN1CCCCCC1)Nc1ccc2c(c1)C(=O)c1ccc(NC(=O)CN3CCCCCC3)cc1C2=O
inactive: [1] -12.3% | [2] 37.8% | [3] 51.1% | [4] 38.6% | [5] 8.95% | [6] 36.4%

CCOc1c(N=Nc2cccc(Cl)c2)c(C)nn1C(N)=S
inactive: [1] 20.4% | [2] 3.35% | [3] 9.65% | [4] -25.1% | [5] -15.5% | [6] 19.4%

BrCC1CN=C(c2ccccc2)O1 (centres undefined)
inactive: [1] -5.55% | [2] -4% | [3] 2.65% | [4] -26.1% | [5] 1.6% | [6] -2.95%

CCCCOc1ccc(Nc2cc(Cl)ccc2C(=O)O)cn1
inactive: [1] -29.2% and 48.1% | [2] -14.2% and 23.7% | [3] -25.6% and 44.4% | [4] -12.6% and 37.7% | [5] -36.1% and 35% | [6] -22.6% and 25.1%

Oc1ccccc1/C=N/N1C(=S)N(C23CC4CC(CC(C4)C2)C3)C(=Nc2ccccc2)C1=Nc1ccccc1
inactive: [1] -8.55% | [2] -16.2% | [3] -23.2% | [4] 2.35% | [5] -3% | [6] -14.3%

CC(=O)Oc1cc(C)c(OC(C)=O)c2ccccc12
inactive: [1] -6.6% | [2] 17.7% | [3] 4.45% | [4] -1.3% | [5] 10.3% | [6] 4.1%

Cc1ccc2ccccc2c1CN(C)C
inactive: [1] 4.7% | [2] -1.05% | [3] -8.6% | [4] -61% | [5] -3.45% | [6] -12.7%

CS(=O)(=O)OC1Cc2ccccc2C1
inactive: [1] 12.6% | [2] -0.3% | [3] -2.35% | [4] -6.1% | [5] -5% | [6] 9.9%

C=CCCC(CCC=C)(C(=O)O)C(=O)O
inactive: [1] -7.1% | [2] -9.7% | [3] -16.7% | [4] 6.65% | [5] -20.9% | [6] -36.8%

CCCCOC(=O)NC(=O)c1cn(CCCOC(=O)NCCCCCCNC(=O)OCCCn2cc(C(=O)NC(=O)OCCCC)c(=O)[nH]c2=O)c(=O)[nH]c1=O
inactive: [1] -1.1% | [2] 2.75% | [3] -4.2% | [4] 24.6% | [5] -6.35% | [6] -33.1%

N#CCNC(=O)Cc1ccccc1
inactive: [1] 10.2% | [2] -10.2% | [3] -10.2% | [4] -12.4% | [5] -30.3% | [6] -4.7%

CC(Oc1c(Cl)cc(Cl)cc1Cl)C(=O)O (centres undefined)
inactive: [1] -13.7% | [2] -51.8% | [3] -8.6% | [4] 12.8% | [5] -34.9% | [6] -15.8%

COc1cc(CC(=O)O)ccc1OC(C)=O
inactive: [1] 4.15% | [2] 2.65% | [3] -16.8% | [4] -25.1% | [5] 1.25% | [6] -5.75%

CCCCC(O)CCC (centres undefined)
inactive: [1] -30.4% | [2] -52.4% | [3] -24.8% | [4] 4.85% | [5] -48.7% | [6] -33.5%

CC(=O)CC(=O)ON(C)C(=O)Cc1ccccc1
inactive: [1] 29.6% | [2] 15.2% | [3] -2.75% | [4] -4.4% | [5] -6.1% | [6] -8.35%

Cc1ccc(C(C)C)cc1NC(=O)c1ccc([N+](=O)[O-])cc1
inactive: [1] -5.15% | [2] 16.4% | [3] 16.9% | [4] -5.8% | [5] 2.6% | [6] 21.6%

COS(=O)(=O)N(C)c1nc(N(C)C)nc(N(C)C)n1
inactive: [1] -2.25% | [2] -12.2% | [3] -1.2% | [4] 22.9% | [5] 3.95% | [6] -0.95%

CCOC(Cn1ccc[n+]1CC(=O)c1ccccc1)OCC
inactive: [1] 0.9% | [2] -5.25% | [3] -10.8% | [4] -21.6% | [5] -5.75% | [6] 9.1%

O=C(CCC(=O)Nc1ccccc1C(F)(F)F)N/N=C1\C(=N\NC(=O)CCC(=O)Nc2ccccc2C(F)(F)F)C(c2ccc3c(c2)OCO3)Oc2ccccc21 (centres undefined)
inactive: [1] 19.4% | [2] 3.4% | [3] 1.15% | [4] -11% | [5] -5.05% | [6] 4.55%

C/C(=C\C(=O)c1ccc(Sc2ccccc2)cc1)c1ccc(Sc2ccccc2)cc1
inactive: [1] 25.1% | [2] -4.85% | [3] 6.15% | [4] -17.6% | [5] 24.1% | [6] 21.2%

CC12CCC([C@H](C(O)C3CCCCC3)C1=O)C2(C)C (some centres undefined)
inactive: [1] -2.7% | [2] -16.6% | [3] -12.8% | [4] 16.6% | [5] -5.7% | [6] -5.1%

C[N+]1(Cc2csc(-c3ccc(Cl)cc3)n2)CCCC1
inactive: [1] -12.5% | [2] -23.1% | [3] 4.55% | [4] 9.75% | [5] -5.7% | [6] -11.7%

O=C(O)CCCCCCCC(=O)O
inactive: [1] 15.4% | [2] -0.45% | [3] 16.9% | [4] -3.05% | [5] 5.5% | [6] 27.2%

CS/C(C)=N/OC(=O)NCCCCNc1ccc(N=[N+]=[N-])cc1
inactive: [1] 13.9% | [2] -4.15% | [3] 5.4% | [4] 36.7% | [5] 4.5% | [6] 0.6%

N#CC(NNC(=O)Cc1ccccc1)c1ccc(O)cc1 (centres undefined)
inactive: [1] -18.1% | [2] -22.6% | [3] -37.1% | [4] -7.05% | [5] -25.6% | [6] -32.5%

c1ccc(N=NC2(c3ccccc3)CC(c3ccccc3)=NN(c3ccccc3)C2NNc2ccccc2)cc1 (centres undefined)
inactive: [1] 53% | [2] 7.8% | [3] 23.8% | [4] 17.7% | [5] 6.75% | [6] 31.7%
